Results as given in the supplement of paper PMC6089552.
The campaign covered roughly 3,200 compounds. About 300 (9.4%) showed activity. The entries come from a sample that favours actives as a whole.

Test system: A673/TR/shEF
Assay: cell viability (LOESS-normalised, relative to median of negative controls) (log2 ratio); higher = more viable cells (less compound effect), active = hit call of the paper (over 3 MAD below the median)
Settings: treatment time: 72 h
Method in brief: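 Viability of A673/TR/shEF Ewing sarcoma cells was determined by CellTiter-Glo luminescence. The cells, at 1,500 per well in 384-well plates, were grown with or without doxycycline from 24 h before compound addition to switch on EWS-FLI1 shRNA knockdown, then exposed for three days to library compounds at two or more concentrations or to DMSO controls. Signals were LOESS-corrected plate by plate, normalised to the negative-control median and log2-transformed.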

[1] = 0.25 µM, library screen: screen1, EWS-FLI1 expression: high (no doxycycline)
[2] = 0.25 µM, library screen: screen1, EWS-FLI1 expression: low (doxycycline-induced shRNA knockdown)
[3] = 2.5 µM, library screen: screen1, EWS-FLI1 expression: high (no doxycycline)
[4] = 2.5 µM, library screen: screen1, EWS-FLI1 expression: low (doxycycline-induced shRNA knockdown)
[5] = 0.103 µM, library screen: screen3, EWS-FLI1 expression: high (no doxycycline)
[6] = 0.103 µM, library screen: screen3, EWS-FLI1 expression: low (doxycycline-induced shRNA knockdown)
[7] = 0.308 µM, library screen: screen3, EWS-FLI1 expression: high (no doxycycline)
[8] = 0.308 µM, library screen: screen3, EWS-FLI1 expression: low (doxycycline-induced shRNA knockdown)
[9] = 0.926 µM, library screen: screen3, EWS-FLI1 expression: high (no doxycycline)
[10] = 0.926 µM, library screen: screen3, EWS-FLI1 expression: low (doxycycline-induced shRNA knockdown)
[11] = 2.8 µM, library screen: screen3, EWS-FLI1 expression: high (no doxycycline)
[12] = 2.8 µM, library screen: screen3, EWS-FLI1 expression: low (doxycycline-induced shRNA knockdown)
[13] = 8.3 µM, library screen: screen3, EWS-FLI1 expression: high (no doxycycline)
[14] = 8.3 µM, library screen: screen3, EWS-FLI1 expression: low (doxycycline-induced shRNA knockdown)
[15] = 25 µM, library screen: screen3, EWS-FLI1 expression: high (no doxycycline)
[16] = 25 µM, library screen: screen3, EWS-FLI1 expression: low (doxycycline-induced shRNA knockdown)
[17] = 0.025 µM, library screen: screen1, EWS-FLI1 expression: high (no doxycycline)
[18] = 0.025 µM, library screen: screen1, EWS-FLI1 expression: low (doxycycline-induced shRNA knockdown)
[19] = 25 µM, library screen: screen1, EWS-FLI1 expression: high (no doxycycline)
[20] = 25 µM, library screen: screen1, EWS-FLI1 expression: low (doxycycline-induced shRNA knockdown)
[21] = 0.25 µM, library screen: screen2, EWS-FLI1 expression: high (no doxycycline)
[22] = 0.25 µM, library screen: screen2, EWS-FLI1 expression: low (doxycycline-induced shRNA knockdown)
[23] = 2.5 µM, library screen: screen2, EWS-FLI1 expression: high (no doxycycline)
[24] = 2.5 µM, library screen: screen2, EWS-FLI1 expression: low (doxycycline-induced shRNA knockdown)

Measured: cell viability (log2)

C=CC(C1=CC(=O)C(OC)=CC1=O)c1ccccc1 (stereo not drawn)
inactive: [1] 0.0774 | [2] 0.000535 | [3] 0.158 | [4] 0.101

COc1ccc(C2C3=C(CC(C)(C)CC3=O)OC3=C2C(=O)CC(C)(C)C3)cc1[N+](=O)[O-]
inactive: [1] 0.06 | [2] 0.0112 | [3] 0.134 | [4] -0.00188

CC1=C(O)C(=O)C(C(C)C)CC1 (stereo not drawn)
inactive: [1] 0.0674 | [2] 0.0473 | [3] 0.0636 | [4] 0.0767

COc1ccc(C2CC(=O)c3c(OC)cc(O)cc3O2)cc1 (stereo not drawn)
inactive: [1] 0.0309 | [2] -0.00204 | [3] -0.0215 | [4] 0.0561

CC1=C2[C@H]3OC(=O)[C@@H](C)[C@@H]3[C@@H](O)C[C@@]2(C)C=CC1=O
inactive: [1] 0.026 | [2] 0.0292 | [3] 0.113 | [4] 0.0749

CC(C)[C@@H](C)C=C[C@@H](C)[C@H]1CC[C@H]2C3=CCC4CC(=O)CC[C@]4(C)[C@H]3CC[C@]12C (stereo partly drawn)
inactive: [1] 0.0656 | [2] 0.0592 | [3] 0.126 | [4] 0.0808

C[C@@H]1C/C=C/C=C/C=C/C=C/[C@H](OC2O[C@H](C)[C@@H](O)[C@H](N)[C@@H]2O)C[C@@H]2O[C@](O)(C[C@@H](O)C[C@H]3O[C@@H]3/C=C/C(=O)O1)C[C@H](O)[C@H]2C(=O)O (stereo partly drawn)
inactive: [5] 0.0488 | [6] 0.0464 | [7] 0.0456 | [8] 0.0497 | [9] 0.0317 | [10] 0.0938 | [11] 0.0554 | [12] 0.0621 | [13] 0.0808 | [14] 0.0825 | [15] 0.128 | [16] 0.0916

CCCCCCCCCCCCCCCC(=O)C1=C(O)[C@@H](CO)OC1=O
inactive: [17] 0.213 | [18] 0.0909 | [1] 0.235 | [2] 0.112 | [4] 0.0271 | [20] -0.135
active: [3] -0.362 | [19] -0.293

CCCCCCCCCCCCCCCC(=O)NCCO
inactive: [21] 0.109 | [22] 0.0709 | [23] 0.0624 | [24] 0.0396

N#C/C(=C\c1cccc(Cl)c1)c1nc2ccccc2[nH]1
inactive: [1] 0.153 | [2] 0.256 | [3] 0.247 | [4] 0.148

Oc1ccc(OCc2ccccc2)cc1
active: [11] -0.186 | [15] -0.212
inactive: [5] 0.123 | [6] -0.0268 | [7] 0.0306 | [8] 0.0601 | [9] 0.0336 | [10] -0.0221 | [12] 0.0872 | [13] -0.00746 | [14] 0.0842 | [16] 0.0776

CC(COc1ccccc1)NC(C)C(O)c1ccc(O)cc1 (stereo not drawn)
inactive: [1] 0.163 | [2] 0.0434 | [3] 0.178 | [4] 0.141

O=C(OCc1ccccc1)c1ccccc1
inactive: [1] 0.0522 | [2] 0.0983 | [3] 0.0811 | [4] 0.112

C=C1CCC2OC2(C)CCC2C1CC2(C)C (stereo not drawn)
inactive: [1] 0.0308 | [2] 0.0474 | [3] 0.104 | [4] 0.0209

COc1ccc2c(c1OC)C(=O)O[C@H]2[C@@H]1c2ccccc2CCN1C
inactive: [1] 0.0344 | [2] 0.0398 | [3] 0.0365 | [4] -0.0658

CCC(C)C(NC)C(=O)O (stereo not drawn)
inactive: [1] 0.07 | [2] 0.0975 | [3] 0.13 | [4] -0.0496

COc1ccc(S(=O)(=O)N(CCO)c2ccccc2CN(C)C/C=C/c2ccc(Cl)cc2)cc1
inactive: [17] 0.202 | [18] -0.0138 | [1] 0.226 | [2] 0.0804 | [4] -0.0574
active: [3] -0.284 | [19] -1.32 | [20] -0.531

COc1cccc(NC(=O)/C=C/c2ccc(Cl)cc2)c1
inactive: [21] 0.303 | [22] 0.124 | [23] 0.272 | [24] 0.108

CC(=O)OCC(OC(C)=O)C(OC(C)=O)C(OC(C)=O)C(OC(C)=O)C(COC(C)=O)OC(C)=O (stereo not drawn)
inactive: [1] 0.1 | [2] 0.086 | [3] 0.176 | [4] -0.0056

CCn1cc(C(=O)O)c(=O)c2ccc(Cc3ccccc3)nc21
inactive: [21] 0.215 | [22] 0.061 | [23] 0.162 | [24] 0.124

COc1cc(CN2CCN(Cc3ccc([N+](=O)[O-])cc3)CC2)c([N+](=O)[O-])cc1OC
inactive: [1] 0.132 | [2] 0.09 | [3] 0.0515 | [4] 0.104
